# Screening data deposited in PubChem BioAssay by National Center for Advancing Translational Sciences (NCATS).
# Most compounds without a hit are left out; they make up all but 7.4% or so of the library.
# NPC1 prom act: activators of NPC1 promoter | Huh7 NPC1 promoter luciferase reporter, 24 h | Potency, µM (series often up to 9.22 µM), for inactives: top-dose activation, hits mostly activators | AID 485313 | 320,000 tested, 2.4% active; note: % of control where 0% means no effect; nearly all actives have a fitted effect of over 60% in size
#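 Stable NPC1-promoter luciferase Huh7 line; cpd (DMSO) 24 h, 37 °C, 5% CO2; Amplite luciferase reagent 10 min RT; luminescence readout. qHTS format.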
# Rab9 prom act: Rab9 promoter activation; 320,000 tested, 2.8% active; AID 485297; Huh7 Rab9 promoter-luciferase reporter, luminescence, 24 h; Potency, µM (top dose mostly 9.22 µM), for the others: at the top dose activation, negative = inhibition, actives largely listed as activators; note: % of control where 0% means no effect; nearly all actives have a fitted effect of over 60% in size
#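 Quantitative HTS format; Huh7 Rab9-luciferase reporter cells (1500/well) receive compound 2 h post-plating, incubate 24 h at 37 °C, then get luciferase reagent for 10 min before luminescence reading.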
# FLuc counter: firefly luciferase modulation, counter-screen for miR-21 project; P08659; purified FLuc, Km substrates, luminescence inhibition; Potency, µM (titrated, usually from 57.5 µM), for the others: top-dose activity change, negative = inhibition, actives largely listed as inhibitors; 360,000 tested, 6.9% active; AID 588342;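 note: plate controls were vehicle for no effect and reference inhibitor for full effect; nearly all actives have a fitted effect of over 55% in size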
# Target sequence (P08659 whole entry, looked up): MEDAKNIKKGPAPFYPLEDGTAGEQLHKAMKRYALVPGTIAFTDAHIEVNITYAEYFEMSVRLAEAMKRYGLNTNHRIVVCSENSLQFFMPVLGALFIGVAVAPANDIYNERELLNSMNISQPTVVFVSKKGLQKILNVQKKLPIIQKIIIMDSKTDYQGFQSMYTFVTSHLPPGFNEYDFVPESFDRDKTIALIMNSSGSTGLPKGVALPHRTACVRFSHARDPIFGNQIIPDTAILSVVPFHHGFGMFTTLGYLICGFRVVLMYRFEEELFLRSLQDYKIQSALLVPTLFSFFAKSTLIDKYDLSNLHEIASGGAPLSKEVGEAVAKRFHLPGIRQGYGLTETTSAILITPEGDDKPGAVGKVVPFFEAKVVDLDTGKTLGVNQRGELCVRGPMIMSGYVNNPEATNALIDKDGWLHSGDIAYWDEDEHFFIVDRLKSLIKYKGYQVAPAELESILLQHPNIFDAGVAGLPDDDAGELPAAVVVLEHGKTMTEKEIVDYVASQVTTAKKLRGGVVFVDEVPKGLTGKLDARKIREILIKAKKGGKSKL
#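 Purified P. pyralis luciferase, 10 nM final, with Km-level 10 uM D-luciferin and 10 uM ATP in 50 mM Tris acetate pH 7.5, 10 mM Mg acetate, 0.01% Tween-20, 0.05% BSA; 6-point qHTS titration about 60 µM downward; luminescence read.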
# ELG1 genotoxic: inducers of genotoxicity in HEK293T ELG1-luciferase cells | HEK293T ELG1-luciferase reporter, luminescence, 16 h | Potency, µM (series often up to 46 µM), inactives show at the highest dose activity change, positive = activation, hits mostly activators | 330,000 tested, 1.3% active | AID 504466; note: % of control where 0% means no effect; nearly all actives have a fitted effect of over 60% in size
#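 Genotoxic stress is detected as increased luminescence from luciferase-tagged ELG1 in HEK293T cells, measured with ONE-Glo after a 16 hr treatment at 37 °C.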
# SMN2 splice up: SMN2 splice variant enhancement; Potency, µM (series often up to 46.1 µM), for inactives: at the highest dose activity change, positive = activation, hits mostly activators; AID 1458; 210,000 tested, 2.8% active; HEK293 SMN2-luciferase splicing reporter, luminescence, 30-36 h; note: % of control where 0% means no effect; nearly all actives have a fitted effect of over 55% in size
#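 HEK293 cells carry an SMN2 minigene-luciferase reporter in which exon 7 inclusion puts luciferase in frame. Cells were seeded at 2000 cells/well, attached for 10-12 hours, then exposed to compounds for 30-36 hours at 37C before ONE-Glo luminescence.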
# * = called active by the depositor; ? = inconclusive; . = no result given; ! = not confirmed by another sample; [ ] = dose if it differs, or a comment. Calls come from the whole dose curve; as a rule, active = well fitted curve in the direction sought with a large enough effect; inconclusive = small, poorly fitted or top-dose-only effect, or another doubt; inactive = no such curve, though single readings can be large; an effect the other way counts as inactive or inconclusive. Potency is the fitted concentration of half-maximal effect.
SMILES,NPC1 prom act,Rab9 prom act,FLuc counter,ELG1 genotoxic,SMN2 splice up
O=C(Cn1cnc2ccccc2c1=O)NCC(=O)N1CCC2(CC1)OCCO2,-0.4%,-1.8%,2.3%,-0.3%,20.5%
Cc1cc(/C=C2/C(=O)NC(=O)N(C)C2=O)c(C)n1-c1ccccc1,-1.3%,-3.3%,1.07µM*,-0.6%,-4.3%
Oc1c(Cl)cc(Cl)cc1Cl,.,.,.,.,-1.1%
Cc1cc(/C=C2\C(=O)NC(=O)N(C)C2=O)c(C)n1-c1ccc2c(c1)OCO2,-4.0%,-4.2%,1.35µM*,-5.1%,-14.7%
Cc1ccc(Sc2ccc(C=C3C(=O)N(C)C(=O)N(C)C3=O)o2)cc1,1.0%,25.4%,15.1µM*,6.3%,-2.8%
C=CCOCC1CO1 (stereo not given),.,.,.,.,1.3%
OCC[n+]1c2ccccc2nc2ccc(N3CCOCC3)cc21,-3.2%,-3.9%,26.9µM*,-10.0%,.
CC(=O)[O-].CC(=O)[O-].CC(=O)[O-].[Cr+3],.,.,.,.,-16.4%
N#CC(=Cc1ccc(O)c(O)c1)C(N)=S,.,.,.,.,25.0%
S=P(C1CCCCC1)(C1CCCCC1)[C@H](c1cccnc1)N1CCCC1,.,.,.,.,-3.8%[9.22 µM]
CCC12CCN(CC3CC3)CC1Oc1c(C)cccc12 (stereo not given),.,.,3.9%,.,.
Cc1ccc(NC(=O)OC(C)CNC(=O)Oc2cccc(C)c2)cc1 (stereo not given),16.2%,25.1%,23.9µM*,-11.8%,-3.0%
Cc1cc(C=C2C(=O)NC(=O)NC2=O)c(C)n1-c1ccc2c(c1)OCO2,-1.9%,-2.7%,2.69µM*,0.8%,-19.2%
C[C@@H]1[C@@H](C)N1C[C@H](O)Cn1ccnc1[N+](=O)[O-] (stereo not given in full),.,.,.,.,0.1%[9.22 µM]
COc1ccc(-c2cc(=Nc3cccc(C(=O)O)c3)c3cc(C)ccc3o2)cc1,-1.5%,?,9.53µM*,5.8µM*,.
NC(CCl)=N[C@H]1CN2CCC1CC2,.,.,.,.,9.3%[9.22 µM]
Cc1cc(/C=C2\C(=O)NC(=O)N(c3ccc(F)cc3)C2=O)c(C)n1-c1cccc(C(=O)O)c1,-0.5%,-6.1%,?,2.5%,.
COc1ccc(C(=O)CCNc2ccc(F)cc2)cc1,?,2.82µM*,?,?,.
C=CCOC(=O)c1ccccc1N,1.5%,1.7%,-1.7%,3.4%,-1.7%
COc1ccc(C(=O)C(C)(C)NO)cc1,-2.5%,1.4%,-0.2%,-4.4%,-6.8%
Cc1cc2c(C(C)C)c(O)c(O)c(C=O)c2c(O)c1-c1c(C)cc2c(C(C)C)c(O)c(O)c(C=O)c2c1O,-31.2%[46.1 µM],-40.9%[46.1 µM],13.5µM*!,?,-91.5%
O=C(O)/C=C\c1ccc[c]([Sb])c1,.,.,.,.,-13.6%[9.22 µM]
Nc1ccccc1C(=O)OCCOc1ccccc1,0.355µM*,0.398µM*,0.601µM*,0.92µM*,7.94µM*
Cc1cc(C=C2C(=O)NC(=S)NC2=O)c(C)n1-c1ccc2c(c1)OCO2,3.4%,-2.7%,3.38µM*,-4.4%,19.4%
Cc1cc(/C=C2\C(=O)NC(=O)N(c3ccccc3)C2=O)c(C)n1-c1ccc(C(=O)O)c(Cl)c1,-1.1%,-0.4%,-15.7%,-1.0%,.
SMILES,NPC1 prom act,Rab9 prom act,FLuc counter,ELG1 genotoxic,SMN2 splice up
Cc1ccc2scc(N3CCN(C)CC3)c(=O)c2c1,.,.,12µM*,.,.
COc1ccccc1-n1c(-c2ccc(C)cc2)nc2ccccc2c1=O,-3.5%,-1.0%,13.5µM*,13.5%,.
COC(=O)Nc1cccc(OC(=O)Nc2cccc(C)c2)c1,.,.,.,.,20.5%
ClCc1ccccc1,.,.,.,.,3.0%
N=C1/C(=C\c2ccc(OC(=O)c3ccccc3Cl)cc2)C(=O)N=C2SC(N3CCOCC3)=NN12,14.2%,4.1%,23.9µM*,9.0%,.
COc1ccc(-c2cc(=NCCCCCC(=O)O)c3cc(C)ccc3o2)cc1,-1.5%,-6.3%,2.6%,?,8.3%
CC(C)(C)c1ccc(OCCON2C(=O)CCC2=O)c(Cl)c1,-8.7%,0.4%,15.1µM*,?,-5.6%
COc1cc(/C=C/c2nc3ccccc3c(=O)n2-c2ccccc2O)ccc1O,0.5%,0.9%,16.9µM*,10.7%,.
O=C(O)CBr,.,.,.,.,-7.0%
COc1ccc(-n2nc(C(=O)NCC(=O)N3CCC4(CC3)OCCO4)c3ccccc3c2=O)c(OC)c1,?,?,1.07µM*,?,.
COc1ccc(C(=O)Nc2sc3c(c2C(=O)O)CC(C)(C)OC3)cc1,-0.8%,-8.1%,16.9µM*,-6.9%,-36.2%
